Data from PubChem BioAssay AID624305 (National Center for Advancing Translational Sciences (NCATS), 2012).
Records with an inconclusive call do not appear. A number with no mark means an inactive call. Calls of active or inactive are those of the source. The call rests on the fitted dose curve; in most records, active means well fitted activation curve with a large enough effect; inconclusive means small, poorly fitted or top-dose-only effect; inactive means no such curve, though single readings can be large or run the other way.
Potency means the concentration at half of the fitted maximal effect.

Assay: qHTS assay for re-activators of p53 using a Luc reporter: Hit Validation; further: nearly all actives have a fitted effect of over 75% in size; on activation: 0% is about no effect
Conditions: p53-responsive luciferase reporter cells, luminescence, H1299 line expressing heat-sensitive Ala138Val p53; series mostly up to 46.1 µM; activation: at the top concentration
Procedure, shortened: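 H1299 (p53-null) cells stably carrying p53-A138V and a BP100-luciferase reporter, 1000 cells/well, treated 24 h at 37 deg C. Compounds at several concentrations, 1:5 dilution; nocodazole control; luminescence read after 10 min with detection reagent.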
With `N#C/C(Cn1c[n+](NC(=O)Nc2ccccc2)cn1)=N/O` the “activation” value was 33.3%. In the case of `Cc1nn2cc(-c3ccc(-c4ccccc4)cc3)nc2s1`, the Potency is reported as 184 nM (active). For `Cc1cc(N2CCCCC2)n2ncc(-c3ccc(Cl)cc3)c2n1`, the Potency was 820 nM (active). With `C=Cc1ccc(Cn2c(=O)n(CCCOC)c(=O)c3sccc32)cc1` the “activation” value was -8.85%. With `O=C(NCCN1CCOCC1)c1cc(-c2cccs2)on1` the Potency was 23100 nM (active). With `Cc1cc(C)nc(SCc2csc(-c3ccccc3)n2)n1` the Potency was 13000 nM (active). With `Fc1cccc(NCc2cn3ccccc3n2)c1` the Potency was 3260 nM (active). With `N#Cc1nc(COc2ccccc2)oc1N1CCOCC1` the “activation” value was -9.38%. In the case of `CC(C)(C)c1ccc(/C=C2\SC(=O)N(CCNC(=O)c3cccc(S(=O)(=O)N4CCOCC4)c3)C2=O)cc1`, the Potency is reported as 1840 nM (active). In the case of `O=C(NNC(=O)C1CCCO1)c1ccccc1Cl` (stereo not drawn), the “activation” value is reported as -6.25%. For `O=C1CCCC(O)=C1N=Nc1ccc2c(c1)OCO2`, the Potency was 23100 nM (active). For `Oc1ccccc1-c1cc(-c2ccc3c(c2)OCCO3)n[nH]1`, the Potency was 184 nM (active). In the case of `COc1ccc2c(c1)Cc1sc(NC(C)=O)nc1-2`, the Potency is reported as 11600 nM (active). With `O=C(N/N=C/c1sc(=O)[nH]c1-[n+]1ccc2ccccc2c1)c1ccccc1[O-]` the “activation” value was 5.73%. Compound `CC(C)(C)c1ccc(S(=O)(=O)N2CCSC2)cc1` has an activation of -4.43% [at 9.22 µM]. For `c1ccc(-c2cn3c(n2)-c2ccccc2C3)cc1`, the Potency was 206 nM (active). In the case of `CN(C)/C=N/c1cnc(C(=O)c2ccc(Cl)cc2)n1C`, the Potency is reported as 2590 nM (active). With `CCCCCNC(=O)N[C@H](C(=O)O)C(C)C` the “activation” value was -15.6%. For `Cn1c(CCN2CCCCC2)nc2cc(NC(=O)Nc3ccccc3)ccc21`, the “activation” value was 10.4%. With `Cc1cc(C(=O)N2CCN(c3ccccc3Cl)CC2)c(C)o1` the Potency was 29100 nM (active). With `O=C(NCCC1=CCCCC1)c1ccc([N+](=O)[O-])cc1` the Potency was 2590 nM (active). Compound `CCCN1C(=O)SC(CC(=O)Nc2ccccc2C)C1=O` (stereo not drawn) has an activation of 12.4% [at 9.22 µM]. In the case of `COc1ccc2cc3c(N)nn(C(=O)c4ccc(Cl)c([N+](=O)[O-])c4)c3nc2c1`, the “activation” value is reported as -10.9%. For `O=C(NOCc1ccccc1)c1ccccc1`, the Potency was 9200 nM (active). For `Cc1cccc(NC2SC(=O)N(c3ccccc3)C2=O)c1` (stereo not drawn), the “activation” value was 41.1%. In the case of `COc1ccc(-n2nc([N+](=O)[O-])c(=NCc3ccco3)n2O)cc1`, the “activation” value is reported as 39.6%. In the case of `CC12CN(C(=O)c3cccc([N+](=O)[O-])c3)C3(C#N)CC1CCC23C` (stereo not drawn), the “activation” value is reported as -21.4%. For `O=c1cc(-c2ccc3c(c2)OCCO3)oc2ccc(Cl)cc12`, the Potency was 820 nM (active). In the case of `Cc1cc(C)cc(OCC(=O)NNC(=O)c2ccccn2)c1`, the “activation” value is reported as 18.2%. For `CN1CC(C(=O)Nc2ccc(F)c(Cl)c2)CC1=O` (stereo not drawn), the “activation” value was -4.69%. With `NC(=O)c1cc2ccc(O)cc2oc1=Nc1ccccc1` the “activation” value was -2.08%. For `Cc1ccc(OCC(=O)Nc2ccc(Cl)cc2)c([N+](=O)[O-])n1`, the Potency was 16400 nM (active). With `C/C(=N\NC(=S)NC(C)C)c1ccc(Cl)s1` the “activation” value was 14.1%. In the case of `CCN1CCN(/C=N/c2nc3c(s2)CCCC3)CC1`, the “activation” value is reported as -13%. For `C/C(=N\OCC(=O)NC12CC3CC(CC(C3)C1)C2)c1cc2ccccc2o1`, the “activation” value was 3.65%. In the case of `CCCCc1ccc(NC(=S)N2CCCC(CO)C2)cc1` (stereo not drawn), the Potency is reported as 651 nM (active). With `S=C(Nc1ccccc1)Nc1nc2ccccc2n1CCOc1ccc(Br)cc1` the “activation” value was -11.5%. In the case of `CCOC(=O)c1c(NC(=O)C2COc3ccccc3O2)sc2c1CCN(Cc1ccccc1)C2` (stereo not drawn), the “activation” value is reported as -4.69%.
